This passage reports activity change, negative = inhibition results from PubChem BioAssay AID1259400 (National Center for Advancing Translational Sciences (NCATS), 2018).

“And” between values parts separate entries of the source, which are not always exact repeats. Equal values may be shown once. About 2,100 (0.6%) of roughly 350,000 compounds were called active. Inconclusive results (about 1%) are left out.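 How the source made its calls: active means activity change of -60% or lower, but not beyond a set lower limit; inconclusive means change between -60% and -40%, or beyond the set limit; inactive means change above -40%.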 The full list was thinned out, with actives kept by preference. Where a structure was tested more than once in an assay, its records may differ in their call.
On the % scale 0 is the no-effect control and ±100 the full control effect.

Chain of Relaxin receptor 1 (Homo sapiens) (Q9HBX9 whole entry, looked up): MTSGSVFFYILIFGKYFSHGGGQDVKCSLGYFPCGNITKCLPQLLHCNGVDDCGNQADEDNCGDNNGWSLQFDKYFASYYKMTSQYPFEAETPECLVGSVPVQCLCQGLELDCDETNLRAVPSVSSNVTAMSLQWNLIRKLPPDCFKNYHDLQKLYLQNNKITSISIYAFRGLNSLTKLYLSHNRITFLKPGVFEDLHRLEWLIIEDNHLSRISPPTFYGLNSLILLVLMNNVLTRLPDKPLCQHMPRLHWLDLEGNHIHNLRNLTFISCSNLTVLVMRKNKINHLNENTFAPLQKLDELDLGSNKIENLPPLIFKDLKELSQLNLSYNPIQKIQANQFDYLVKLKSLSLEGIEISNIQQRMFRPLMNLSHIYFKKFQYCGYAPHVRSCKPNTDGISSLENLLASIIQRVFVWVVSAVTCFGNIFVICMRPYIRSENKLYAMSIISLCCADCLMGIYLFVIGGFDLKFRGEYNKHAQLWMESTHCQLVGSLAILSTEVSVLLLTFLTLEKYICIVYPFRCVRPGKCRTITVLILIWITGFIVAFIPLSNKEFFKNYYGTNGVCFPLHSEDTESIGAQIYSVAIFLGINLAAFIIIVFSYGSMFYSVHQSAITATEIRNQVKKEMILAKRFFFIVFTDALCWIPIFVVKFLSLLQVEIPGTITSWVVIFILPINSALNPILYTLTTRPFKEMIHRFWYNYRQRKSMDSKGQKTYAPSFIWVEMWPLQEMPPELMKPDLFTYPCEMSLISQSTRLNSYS

The experiment addresses Relaxin receptor 1 (Homo sapiens) (UniProt Q9HBX9). In words: qHTS Assay for Antagonists of the Relaxin Receptor RXFP1. Conditions: HEK293-RXFP1, relaxin-stimulated cAMP HTRF, 30 min; at 57.5 µM; stronger effect = lower value. (In general: qHTS replaces the single test concentration by a dilution series.)
Consider `CCc1ccc(S(=O)(=O)c2nnn3c2nc(N2CCN(CC)CC2)c2sccc23)cc1`, for which the activity change, negative = inhibition is -12.6% (inactive).

Turning to `O=C(Nc1nnc(S(=O)(=O)N2CCCc3ccccc32)s1)c1cccc(F)c1`, the activity change, negative = inhibition was -23.2% (inactive).

With `COc1cccc(Cn2c(SCc3ccc(C(=O)N4CCC(C)CC4)cc3)nc3ccncc32)c1`, the activity change, negative = inhibition was 0.54% (inactive). As for `O=C(C1CCC(Cn2c(=O)c3sccc3n(Cc3ccccc3F)c2=O)CC1)N1CCCCC1` (centres undefined), the figure is -8.5% (inactive); as for `Cc1nnc(Nc2ccccc2F)s1`, 3.61% (inactive); as for `Cc1nnc(C(=O)NC(C)(C)c2nc(C(=O)NCc3ccc(F)cc3)c(O)c(=O)n2C)o1`, -18.2% (inactive). `Oc1ccc(/C=N/Nc2ccc(C(F)(F)F)cn2)cc1O`: the activity change, negative = inhibition was -72.1% (active).

For the compound `COc1cc(C(=O)NCc2ccc3c(c2)cc(C)n3C)cc(OC)c1OC`, the activity change, negative = inhibition was 12% (inactive). Consider `Cc1ccccc1NC(=S)NC(=O)Cc1ccc(Cl)cc1`, for which the activity change, negative = inhibition is -24.7% (inactive). For `O=C(NCC(c1ccc(Cl)cc1)N1CCOCC1)c1ccccc1F` (centres undefined), the activity change, negative = inhibition was -0.553% (inactive). For `Cc1cccc(-n2ncc(C(=O)N3CCC(C)CC3)c2C2CCN(C(=O)OC(C)(C)C)CC2)c1` the value was 1.6% (inactive). As for `O=C(c1ccc(F)cc1)N1CCCC(c2nc(-c3cccs3)no2)C1` (centres undefined), the figure is 2.8% (inactive); as for `c1ccc(CN=C2Nc3ccccc3CS2)nc1`, -70.7% (active).

For the compound `CCOc1ccc(-c2cc3c(=O)n(CC(=O)NCc4ccc(OC)cc4)ccn3n2)cc1`, the activity change, negative = inhibition was 4.95% (inactive). Consider `O=C(CSc1nc(=O)[nH]c2c1CCCC2)Nc1cc(C(F)(F)F)ccc1Cl`, for which the activity change, negative = inhibition is 6.44% (inactive). As to `O=C(Cn1nc(Cc2cccnc2)c2ccccc2c1=O)N1CCN(c2ccccc2F)CC1`, the activity change, negative = inhibition was 5.94% (inactive). On to `O=C(Nc1ccncc1)c1ccccc1[N+](=O)[O-]`, for which the activity change, negative = inhibition was 11.1% (inactive). As for `COc1ccc(-c2nc(CCNC(=O)c3ccc(Br)o3)cs2)cc1`, the figure is -32.7% (inactive) and -89.7% (active); as for `C[N+](C)(CCOc1ccccc1)Cc1cccs1` (tested in a mixture with another compound), 10.6% (inactive). On to `Cc1ccc(Nc2c(-c3ccc(Cl)cc3)nc3sccn23)c(C)c1`, for which the activity change, negative = inhibition is -23.7% (inactive). For `CCN1CCC(O)(/C=C/c2ccc(C)cc2)C(C(=O)/C=C/c2ccc(C)cc2)C1` (centres undefined) the value was -75.3% (active). As for `CCC1=Nc2cc(C(=O)NCCCN3CCOCC3)ccc2Sc2ccc(Br)cc21`, the figure is -16.7% (inactive). Take `Cc1ccc2nc(-c3ccc(O)cc3)c(Nc3ccc4c(c3)OCO4)n2c1`: the activity change, negative = inhibition is 15.3% (inactive). As for `Cc1nc(SCC(=O)Nc2ccc(C(=O)O)cc2)n[nH]1`, the figure is -9% (inactive). On to `Cc1nnc(N/N=C/C2CC=CCC2)[nH]c1=O` (centres undefined), for which the activity change, negative = inhibition is -71.6% (active).

Regarding `Cn1cccc1/C=C1\SC(=S)N(NC(=O)c2ccc(Cl)cc2)C1=O`, the activity change, negative = inhibition is -8.62% (inactive).

As to `Cc1ccc(CN(C(=O)COc2ccc(Cl)cc2C)C2CCS(=O)(=O)C2)o1` (centres undefined), the activity change, negative = inhibition was -6.16% (inactive).

Regarding `Cc1ccc(-n2nc(C)c(/C=N/NC(=O)c3cccs3)c2Cl)cc1`, the activity change, negative = inhibition is -17.6% (inactive).

On to `CC(=O)Nc1cccc(C(=O)OCC(=O)Nc2nnc(-c3ccccc3)o2)c1`, for which the activity change, negative = inhibition was -4.64% (inactive). As for `CC(C)Cn1c(=O)c2ccccc2n2c(-c3cccc(Cl)c3)nnc12`, the figure is -13.9% (inactive); as for `O=C1C=C(c2ccc(Cl)cc2)C(=O)N1Nc1ccccc1`, -62.4% (active); as for `CC(OC(=O)CN1C(=O)c2ccccc2C1=O)C(=O)c1ccccc1` (centres undefined), 6.31% (inactive). As for `COc1ccc(CNC(=O)CCn2cccc2)cc1`, the figure is -6.31% (inactive); as for `CC(C)(C)c1ccc(S(=O)(=O)Nc2ccc(O)c(Sc3nc4ccccc4s3)c2)cc1`, -31% (inactive); as for `O=C(NCCCO)c1nn(-c2ccc(Cl)cc2)nc1CO`, -16.3% (inactive).

Consider `COCc1c(C(=O)N/N=C\c2cccnc2)nnn1-c1nonc1N`, for which the activity change, negative = inhibition was -21.1% (inactive). As for `CCOc1ccc(-c2nonc2NC(=O)c2oc3ccc(C)cc3c2C)cc1OCC`, the figure is 6.02% (inactive); as for `Cc1ccc(-c2cnc(NCc3ccc(C(C)C)cc3)n2C)cc1`, -10.2% (inactive); as for `COC(=O)c1c(NC(=O)c2cc(=O)c3c(C)cc(C)cc3o2)sc2c1CCCC2`, 3.21% (inactive). For `Cc1cc(C)n2nc(SCC(N)=O)nc2n1` the value was -10.1% (inactive); for `CC(=O)Oc1ccccc1C(=O)Nc1ncc([N+](=O)[O-])s1`, -60.7% (active); for `COc1ccccc1Nc1c2c(nc3ccc(NC(=O)/C=C/c4cc(OC)c(OC)c(OC)c4)cc13)CCCC2`, 5.51% (inactive). As for `CC(CCCc1ccccc1)NC(=O)c1nn(-c2ccc(Cl)cc2)nc1CO` (centres undefined), the figure is -85.1% (active); as for `CN(C(=O)CSc1nnc(NC(=O)Nc2ccccc2)s1)c1ccccc1`, -2.91% (inactive).

`CCc1ccc(N2C(=O)CN(S(=O)(=O)CC)CC2(C)C(=O)NC2CCCCC2)cc1` (centres undefined): the activity change, negative = inhibition is 4.08% (inactive).

As for `CC(C)c1ccc(NC(=O)Cn2nnc(C(=O)NCCc3ccccc3)c2N)cc1`, the activity change, negative = inhibition was 7.65% (inactive). Turning to `CC(=O)Nc1cccc(-c2csc(Nc3cccc(C)n3)n2)c1`, the activity change, negative = inhibition is -62.8% (active). For the compound `O=C(Nc1c(C(=O)N2CCN(c3ccc(F)cc3)CC2)oc2ccccc12)c1ccco1`, the activity change, negative = inhibition is -14.5% (inactive).

As to `Cc1c(C)n(Cc2ccc(Cl)cc2)c2ccc(C(=O)N3CCN(c4ccccc4F)CC3)cc12`, the activity change, negative = inhibition is -18.8% (inactive).

Take `COc1cccc(C(=O)NC(=O)Nc2ccc(-c3cc(C(F)(F)F)nn3-c3ccccc3)cc2)c1`: the activity change, negative = inhibition is -5.11% (inactive). For `NCC[C@H](O)C(=O)N[C@@H]1C[C@H](N)[C@@H](O[C@H]2O[C@H](CN)[C@@H](O)[C@H](O)[C@@H]2O)[C@H](O)[C@@H]1O[C@H]1O[C@H](CO)[C@@H](O)[C@H](N)[C@@H]1O` the value was -6.65% (inactive). As for `Cc1cccc(N2CCN(C(=O)c3cnc(N4CCCC4)nc3C)CC2)c1C`, the figure is -77.6% (active); as for `CCCCOCCOC(=O)c1cccnc1`, 8.56% (inactive). With `CC(=O)c1ccc(N2CCN(c3nc4c(S(=O)(=O)c5ccccc5)nnn4c4ccc(Cl)cc34)CC2)cc1`, the activity change, negative = inhibition is -10.3% (inactive). For `CCOC(=O)c1ccc(NC(=O)C2CC(=O)N(c3ccc(C(C)C)cc3)C2)cc1` (centres undefined) the value was 4.6% (inactive). As for `Cn1c(SCC(=O)N2CCCc3ccccc32)ncc(C(=O)Nc2ccc(F)cc2)c1=O`, the figure is -2.51% (inactive); as for `Cc1nnnn1/C(=C\c1ccccc1)C(=O)OCC(=O)N1CC2(C)CC1CC(C)(C)C2` (centres undefined), -62.1% (active). For `CCc1ccc(NC(=O)c2sc3nc4c(cc3c2N)CN(CC)CC4)cc1` the value was -24.5% (inactive); for `CC(O)COc1ccccc1` (centres undefined), 1.89% (inactive); for `O=c1c(=O)n(Cc2c(F)cccc2Cl)ccn1Cc1ccccc1`, -0.809% (inactive).

Regarding `CCCC(=O)O[C@]1(C(=O)COC(=O)CC)CC[C@@H]2[C@@H]3CCC4=CC(=O)CC[C@]4(C)[C@H]3[C@@H](O)C[C@@]21C`, the activity change, negative = inhibition was -16.1% (inactive). For `O=C(Nc1ccccc1Cl)/C(Cl)=C(\Cl)S(=O)c1ccccc1` (centres undefined) the value was -106% (active); for `COC(=O)c1c(C)c(C)nc(N)c1C#N`, 9.32% (inactive); for `CCOc1ccc(N(CC)S(=O)(=O)N2CCCC(C(=O)NCc3ccc(Cl)cc3)C2)cc1` (centres undefined), -18.5% (inactive). For `Cc1cccc(CS(=O)(=O)c2ncc(Cl)c(C(=O)Nc3ccc(F)cc3)n2)c1` the value was -95.9% (active); for `CCN(CC)c1cc(NC2CCCCC2)c2c3c(onc13)-c1ccccc1C2=O`, -18.9% (inactive); for `CCc1cccc(NC(=O)CN(C)S(=O)(=O)c2ccc3[nH]c4c(c3c2)CCCC4)c1`, -7.15% (inactive). For `O=S(=O)(NCC(c1ccccc1)N1CCc2ccccc21)c1ccccc1` (centres undefined) the value was -18.8% (inactive); for `CCCCOc1ccc(Cn2c(=O)oc3ccc(C)cc32)cc1OC`, -39.4% (inactive). For `O=C(Nc1cccc(Cl)c1)c1csnn1`, the activity change, negative = inhibition was -3.98% (inactive). On to `CCOc1cccc2c1N[C@@H](c1ccc(C(=O)O)cc1)[C@H]1CC=C[C@@H]21`, for which the activity change, negative = inhibition was -4.8% (inactive). With `COc1ccc(OC)c(CNC(=O)c2c3c(nc4ccccc24)C(=O)N(C2CCCCC2)C3)c1`, the activity change, negative = inhibition was -60.9% (active). For `O=C(NCCN1CCOCC1)/C(=C/c1ccc(F)cc1)NC(=O)c1ccccc1` the value was 12.6% (inactive); for `CCOC(=O)c1c(S(=O)(=O)NCC(=O)Nc2ccc(Cl)c(C(F)(F)F)c2)c(C)n(C)c1C`, -8.26% (inactive).
